In PubChem BioAssay AID1159580 (chemical genetic matrix, 2015):
Values joined by “and” are separate entries in the source; they are usually repeats but may differ in a detail not shown here. Identical values can stand only once. The whole screen tested about 5,500 compounds, of which about 2,000 (36%) were called active. Inconclusive results (about 18%) are left out. Cut-off read from the data, not from the text of the source: active = normalized growth mostly below about 0.91 (no sharp cut-off); inconclusive = no clear call, values can overlap the other calls; inactive = mostly above about 0.92. Some of the results follow.

Assay: chemical genetic growth profiling, strain panel (AID 1159580);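 note: tested at 20 µM; growth read once vehicle control cultures reached saturation at 30 °C; 1 = growth at the plate median or of vehicle wells; lower values mean less growth of the strain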
Conditions: S. cerevisiae deletion strains, growth OD

Measured: normalized growth

C[C@@H]1C[C@@H]([C@H](O)CC2CC(=O)NC(=O)C2)C(=O)[C@@H](C)C1
active: locus YAL013W, strain DEP1, hits give low values 0.0595 | locus YAL021C, strain ccr4, hits give low values 0.0677 | locus YAL026C, strain drs2, hits give low values 0.0607 | locus YAL030W, strain snc1, hits give low values 0.0538 | locus YBL061C, strain skt5, hits give low values 0.0591 | locus YBR009C, strain hhf1, hits give low values 0.0595 | locus YBR021W, strain FUR4, hits give low values 0.0961 | locus YBR023C, strain chs3, hits give low values 0.0612 | locus YBR171W, strain sec66, hits give low values 0.075 | locus YBR229C, strain ROT2, hits give low values 0.031 | locus YBR231C, strain swc5, hits give low values 0.0623 | locus YBR279W, strain paf1, hits give low values 0.0578 | locus YCL011C, strain gbp2, hits give low values 0.0569 | locus YCL016C, strain dcc1, hits give low values 0.0627 | locus YCL029C, strain bik1, hits give low values 0.0585 | locus YCL069W, strain vba3, hits give low values 0.058 | locus YCR088W, strain abp1, hits give low values 0.0589 | locus YDL005C, strain med2, hits give low values 0.0714 | locus YDL035C, strain GPR1, hits give low values 0.0555 | locus YDL040C, strain nat1, hits give low values 0.0555 | locus YDL074C, strain BRE1, hits give low values 0.0968 | locus YDL101C, strain DUN1, hits give low values 0.0509 | locus YDL134C, strain PPH21, hits give low values 0.0498 | locus YDL185W, strain tfp1, hits give low values 0.0581 | locus YDL192W, strain arf1, hits give low values 0.0598 | locus YDR001C, strain nth1, hits give low values 0.0564 | locus YDR069C, strain doa4, hits give low values 0.0601 | locus YDR101C, strain arx1, hits give low values 0.0579 | locus YDR137W, strain rgp1, hits give low values 0.0878 | locus YDR150W, strain NUM1, hits give low values 0.0592 | locus YDR159W, strain sac3, hits give low values 0.0889 | locus YDR162C, strain NBP2, hits give low values 0.0524 | locus YDR195W, strain ref2 0.129 | locus YDR297W, strain sur2, hits give low values 0.0532 | locus YDR318W, strain mcm21, hits give low values 0.0664 | locus YDR334W, strain swr1, hits give low values 0.0608 | locus YDR335W, strain msn5, hits give low values 0.059 | locus YDR388W, hits give low values 0.0549 | locus YDR392W, strain spt3, hits give low values 0.0763 | locus YDR502C, strain sam2, hits give low values 0.061 | locus YEL003W, strain gim4, hits give low values 0.0527 | locus YEL037C, strain rad23, hits give low values 0.0554 | locus YEL061C, strain CIN8 (second series), hits give low values 0.0592 | locus YEL061C, strain CIN8, hits give low values 0.0496 | locus YER015W, strain faa2, hits give low values 0.0595 | locus YER016W, strain bim1, hits give low values 0.0609 | locus YER110C, hits give low values 0.0708 | locus YER111C, strain swi4, hits give low values 0.0709 | locus YER155C, strain BEM2 (second series), hits give low values 0.0899 | locus YER155C, strain BEM2, hits give low values 0.0629 | locus YER167W, strain BCK2, hits give low values 0.0564 | locus YFR010W, strain ubp6, hits give low values 0.0674 | locus YGL078C, strain dbp3, hits give low values 0.0553 | locus YGL086W, strain mad1, hits give low values 0.0574 | locus YGL167C, strain pmr1, hits give low values 0.0714 | locus YGL173C, strain kem1, hits give low values 0.0657 | locus YGL227W, strain vid30, hits give low values 0.06 | locus YGL240W, strain doc1, hits give low values 0.0796 | locus YGL248W, strain PDE1, hits give low values 0.0442 | locus YGL253W, strain hxk2, hits give low values 0.0535 | locus YGR078C, strain PAC10, hits give low values 0.0533 | locus YGR135W, strain pre9, hits give low values 0.0644 | locus YGR229C, strain SMI1, hits give low values 0.0652 | locus YGR252W, strain gcn5, hits give low values 0.175 | locus YHR013C, strain ard1, hits give low values 0.0947 | locus YHR027C, strain rpn1, hits give low values 0.0594 | locus YHR030C, strain SLT2, hits give low values 0.0489 and 0.101 | locus YHR079C, strain IRE1 (second series), hits give low values 0.0562 | locus YHR079C, strain IRE1, hits give low values 0.107 | locus YHR094C, strain hxt1, hits give low values 0.0562 | locus YHR129C, strain ARP1, hits give low values 0.0564 | locus YHR142W, strain chs7, hits give low values 0.0716 | locus YHR200W, strain rpn10, hits give low values 0.0589 | locus YIL066C, strain RNR3, hits give low values 0.0491 | locus YIL073C, strain SPO22, hits give low values 0.114 | locus YIL125W, strain kgd1, hits give low values 0.0558 | locus YIR030C, strain dcg1, hits give low values 0.0576 | locus YJL092W, strain hpr5, hits give low values 0.0581 | locus YJL095W, strain BCK1 (second series), hits give low values 0.0549 | locus YJL095W, strain BCK1, hits give low values 0.0583 and 0.105 | locus YJL115W, strain asf1, hits give low values 0.0707 | locus YJL129C, strain trk1, hits give low values 0.0813 | locus YJL134W, strain LCB3, hits give low values 0.0474 | locus YJL154C, strain vps35, hits give low values 0.0577 | locus YJL164C, strain tpk1, hits give low values 0.0602 | locus YJL166W, strain qcr8, hits give low values 0.0579 | locus YJL168C, strain set2, hits give low values 0.0578 | locus YJL187C, strain SWE1 (second series), hits give low values 0.0445 | locus YJL187C, strain SWE1, hits give low values 0.0553 | locus YJR043C, strain POL32, hits give low values 0.0691 | locus YJR066W, strain TOR1, hits give low values 0.000656
